Screens deposited in PubChem by Sanford-Burnham Center for Chemical Genomics.
TIM10 inh = growth inhibitors of TIM10 yeast strain | S. cerevisiae TIM10 strain growth, BacTiter-Glo luminescence, 24 h | inhibition, % at 10 µM | 330,000 tested, 1.4% active | AID 463195;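 active = inhibition of 40% or more at the single tested concentration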;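 note: wild-type TIM10 isogenic control strain grown at permissive 25 °C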
NALP3 yeast inh = blocks the NALP3 inflammasome reconstituted in yeast; Yeast reconstituted NLRP3/ASC/caspase-1, beta-gal luminescence, 24 h; inhibition, % at 10 µM; 330,000 tested, 0.39% active; AID 2825;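 active = inhibition of 50% or more; inactive = inhibition below 50%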;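 note: plate controls were induced DMSO wells for no effect and uninduced yeast grown without galactose for full effect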
tim23-1 inh = tim23-1 yeast growth inhibition; S. cerevisiae tim23-1 growth, BacTiter-Glo luminescence, 24 h; 330,000 tested, 1.3% active; inhibition, % at 20 µM;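 active = growth inhibition of the mutant yeast at or above 50%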;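 note: temperature-sensitive mutant grown at 25 °C; plate controls were DMSO-treated mutant yeast for no effect and medium wells lacking yeast for full effect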
NALP1 inh = inhibitors of NALP1 inflammasome in yeast. S. cerevisiae NALP1/ASC/caspase-1 growth, X-gal OD620, 72 h. inhibition, % at 10 µM. 280,000 tested, 0.61% active; in the data active = inhibition mostly above about 24%, no sharp cut-off; inactive = mostly below about 32%
tim10-1 inh = tim10-1 yeast growth inhibition; S. cerevisiae tim10-1 ts strain growth, BacTiter-Glo, 24 h; inhibition, % at 20 µM; 330,000 tested, 2.2% active;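 active = inhibition of at least 40%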;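 note: mutant grown at 25 °C; 0% = DMSO wells with yeast and 100% = wells holding no yeast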
tim10-1 confirm = tim10-1 yeast growth inhibition, confirmed; shares compounds with tim10-1 inh; S. cerevisiae tim10-1 ts strain growth, BacTiter-Glo, 24 h; inhibition, % at 20 µM; 7,400 tested, 56% active;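 active = inhibition of yeast growth at or above a set limit in either of two repeat tests at 20 µM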;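 note: tim10-1 mutant grown at permissive 25 °C to find synthetic lethal compounds; 0% = DMSO yeast wells and 100% = medium wells without yeast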
An asterisk follows results filed as active; · = no result shown. Only some compounds are listed: those with a hit (about 4% of all), similar ones and a draw of the others.

SMILES	TIM10 inh	NALP3 yeast inh	tim23-1 inh	NALP1 inh	tim10-1 inh	tim10-1 confirm
CC(C)c1ccc(/C=C/C(=O)N2CCCCCC2)cc1	16	28	32	42	43*	14
FC(F)C(F)(F)C(F)(F)C(F)(F)c1cc(-c2ccccc2)n[nH]1	39	5	47	-5	48*	30*
CCOc1ccccc1NC(=O)CSc1nc(=O)n(CCN2CCOCC2)c2c1CCCC2	10	11	-6	·	4	·
CC(C)Oc1ccc(CCc2n[nH]c(=S)n2-c2ccccc2)cc1	16	25	19	-6	13	·
O=C(NCCO)C(=O)Nc1cc2c3c(c1)CCC(=O)N3CCC2	10	6	8	-16	18	·
COc1ccccc1C1CC(c2ccc(NS(C)(=O)=O)cc2)=NN1C(=O)c1ccccc1 (stereo not given)	19	-7	17	13	21	·
O=C(Nc1ccccn1)c1ccc(Cl)c(S(=O)(=O)N2CCc3ccccc32)c1	1	15	39	·	22	·
OCCn1c(-c2ccc3c(c2)OCO3)csc1=Nc1ccccc1	25	11	44	·	48*	33*
Cc1ccn2c(NCc3ccccc3)c(-c3cccs3)nc2c1	29	11	46	-7	46*	30
Cc1ccc2nc(NC(=O)C3CCN(S(=O)(=O)c4cccs4)CC3)sc2c1	31	-7	21	28	42*	19
CCCN1CCN(C(=O)c2ccc(F)c(S(=O)(=O)N3CCOCC3)c2)CC1	1	8	-5	·	-16	·
CC1(C)CC2CC(C)(CN2C(=O)C23CCC(C)(C(=O)C2)C3(C)C)C1 (stereo not given)	-10	4	23	29	43*	14
COc1ccc(N(CCCN2C(=O)c3cccc4cccc(c34)C2=O)C(=O)c2ccncc2)cc1	15	7	30	0	25	·
COC(=O)N1C(=O)[C@@](c2ccccc2)(C2CCCCC2)N1C(=O)OC	-1	-11	-1	22	50*	45*
CCC(C)(C(=O)NC1CCCC1)N(Cc1cccs1)C(C)=O (stereo not given)	17	-1	7	15	13	·
COc1cccc(/C=N/NC(=O)C(=O)NCc2ccco2)c1OC	12	16	8	9	21	·
CCOC(=O)C1=NNC(C(=O)c2ccc(C)cc2)C1c1ccc(OC)cc1 (stereo not given)	11	1	7	18	41*	13
Cc1ccccc1NC(=S)Nc1ccccn1	13	18	35	20	47*	-5
Cc1nn(-c2ccccc2)c(Cl)c1C(=O)N1CCN(c2ncnc3c2cnn3-c2ccccc2)CC1	24	18	23	4	41*	32*
COc1ccc(CNC(=O)c2cc3cccc(O)c3oc2=N)cc1	12	-9	19	11	9	·
CC(C)c1ccc(/C=C/C(=O)CCC(=O)O)cc1	7	-1	33	12	41*	24
CCCc1cc(=O)oc2c(C)c(OCC(=O)Nc3ccc(CN4CCOCC4)cc3)ccc12	39	17	11	23	40*	33*
C(=N/Nc1nccs1)/c1cccnc1	-4	-8	17	4	16	·
COc1ccc(S(=O)(=O)N2CCOCC2)cc1NC(=O)CSc1n[nH]c(C(C)C)n1	5	13	7	3	-9	·
CCCCCCCC(=O)N/N=C/c1ccc(Br)cc1	32	9	22	11	54*	6
SMILES	TIM10 inh	NALP3 yeast inh	tim23-1 inh	NALP1 inh	tim10-1 inh	tim10-1 confirm
COc1ccc(-c2sc3cc4c(cc3c2C#CC2(N)CCCCC2)OCO4)cc1	33	9	46	·	48*	44*
N/C(=N\OC(=O)CCC1CCCC1)c1ccccc1	35	12	46	13	52*	44*
O=C(CN(C(=O)CCC(=O)Nc1ccccn1)c1cccc(F)c1)NCc1ccco1	12	10	12	11	-3	·
Cc1ccccc1CN1C(=O)/C(=C\c2ccc(C(=O)NCCN3CCOCC3)cc2)Sc2ccccc21	17	1	25	-6	45*	-7
COc1ccc(-c2cc(C(=O)OCc3ccccn3)c3ccccc3n2)cc1	22	7	31	21	42*	14
CCCCc1nnc(NC(=O)c2oc3ccccc3c2C)s1	19	9	20	·	31	·
CC(=O)c1ccc(NC(=O)C2CCN(S(=O)(=O)c3cccc4cccnc34)CC2)cc1	18	3	37	16	41*	29
O=S(=O)(c1ccc(SCCOc2ccc(Br)cc2)nc1)N1CCCC1	7	12	18	·	17	·
CCc1noc(C)c1C(=O)Nc1cc(C(F)(F)F)ccc1-n1cncn1	3	14	11	·	16	·
CCC(c1nnnn1CCOC)N1CCN(c2nc3ccccc3s2)CC1 (stereo not given)	15	18	-1	-12	13	·
O=C(CSc1ccccn1)N1CCN(c2cccc(Cl)c2)CC1	14	16	18	4	43*	17
CCn1c(COc2cccc(C)c2)nnc1SCC(=O)CC(=O)Nc1ccccc1OC	19	11	21	0	48*	13
C[C@@]12C(=O)Nc3ccc(Cl)cc3C(=O)N1[C@H]1c3cc(Cl)ccc3OC[C@@H]1[C@@H]2c1ccccc1	22	4	34	·	20	·
O=C(O)CSc1ncnc2scc(-c3ccccc3)c12	10	4	10	-4	5	·
CCN(CC)c1ccc(/C=N/Nc2ccc(C)cc2)c(O)c1	·	·	·	36	·	·
S=C(NN=C1CCCCCC1)Nc1ccc(Cl)cc1	33	13	25	3	32	·
CN1CCN(c2ccccc2NC(=O)c2ccc(-c3cccc(Cl)c3)o2)CC1	36	41	44	12	60*	47*
O=C(CSC(=S)N1CCCC1)c1ccccc1	-3	23	-11	3	4	·
COc1ccc(NC(C)=O)cc1CP(=O)(c1ccccc1)c1ccccc1	-8	7	4	-42	10	·
C=CCNc1sc(C(=O)c2ccccc2)c(N)c1-c1nc2ccccc2s1	22	18	44	0	40*	18
Cc1cc(C)cc(-n2c(C)cc(C(=S)N3CCOCC3)c2C)c1	37	10	31	·	24	·
Cc1ccn2c(NC(=O)c3ccccc3)c(-c3cccs3)nc2c1	-21	11	-4	6	6	·
CCOC(=O)c1cc(NC(=O)N(C)C2CCCCC2)c(C)nc1C	-5	-5	12	12	8	·
Cn1cccc1C(C#N)c1ncc(C(F)(F)F)cc1Cl (stereo not given)	7	-14	25	-80	12	·
Cc1ccc(-c2cc(-c3ccccc3)c(C#N)c(N)n2)o1	6	26	19	31	50*	27
